# Source: the supplement of paper PMC12494721
# Where a name gives a salt, the structure may show the parent alone.
# System: Clostridium sporogenes DSM 1664
# Test: fold change of Tryptamine concentration vs plate DMSO controls (fold change (ratio)); higher = more amine produced, active = hit call of the paper (significant change in both replicates, either direction)
# Details: 20 µM; incubation time: 27 h, anaerobic, 37 °C;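 for the amine columns active = adjusted P below 0.05 in both replicates with a change the same way and a mean fold change under 0.8 or over 1.25; inactive = the rest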
# How it was run: (§1)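 Amines were quantified by LC–triple-quadrupole MS in dynamic MRM mode against external calibration curves, with drift correction within each batch. The samples were whole anaerobic mGAM cultures of four gut bacterial strains, grown for 27 h at 37 °C in 80 µL wells and extracted with cold acetonitrile/methanol with 0.1% formic acid, then centrifuged. Values are reported as fold change over DMSO controls on the same plate. The mean of 2 biological replicates is given.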
row,SMILES,fold change of Tryptamine concentration
1,C=C[C@H]1CN2CC[C@H]1C[C@H]2[C@H](OC(=O)OCC)c1ccnc2ccc(OC)cc12 [Quinine ethyl carbonate],1.01 (inactive)
2,S=C(NC1CCCCC1)N1CCC(c2cnc[nH]2)CC1 [Thioperamide maleate],1.05 (inactive)
3,N#Cc1sc2c(=O)c3ccccc3c(=O)c=2sc1C#N,0.877 (inactive)
4,CC(=O)OC1CN2CCC1CC2 (centres undefined) [Aceclidine hydrochloride],1.02 (inactive)
5,C1=Cc2cccc3cccc1c23 [Acenaphthylene],0.962 (inactive)
6,CS(=O)(=O)c1ccc(C(=O)C2C(=O)CCCC2=O)c([N+](=O)[O-])c1,0.928 (inactive)
7,CCN(CC)CCOC(=O)C(O)(c1ccccc1)c1ccccc1 [Benactyzine hydrochloride],0.997 (inactive)
8,c1ccc2c(c1)Nc1ccccc1S2 [Phenothiazine],0.995 (inactive)
9,CCC1(C)CC(=O)NC(=O)C1 [Bemegride],1.04 (inactive)
10,CNC(=O)/C=C(\C)OP(=O)(OC)OC,1.05 (inactive)
11,CC[N+]1(C)CCCC(OC(=O)C(O)(c2ccccc2)c2ccccc2)C1 (centres undefined) [Pipenzolate bromide],0.957 (inactive)
12,CC(C)(C)c1ccc(CSc2cnn(C(C)(C)C)c(=O)c2Cl)cc1,1.02 (inactive)
13,CSc1nc(NC(C)C)nc(NC(C)C)n1,0.943 (inactive)
14,O=C(Nc1ccc(F)cc1F)c1cccnc1Oc1cccc(C(F)(F)F)c1,0.987 (inactive)
15,O=C(CCCN1CCC2(CC1)C(=O)NCN2c1ccccc1)c1ccc(F)cc1 [Spiperone],0.991 (inactive)
16,CCOCN(C(=O)CCl)c1c(C)cccc1CC,1.06 (inactive)
17,ClC1C(Cl)C(Cl)C(Cl)C(Cl)C1Cl (centres undefined),0.972 (inactive)
18,CCSC(C)CC1CC(=O)C(/C(CC)=N/OC/C=C/Cl)=C(O)C1 (mixture of isomers),1.01 (inactive)
19,O=P1(N(CCCl)CCCl)NCCCO1 (centres undefined) [Cyclophosphamide],0.997 (inactive)

row,SMILES,fold change of Tryptamine concentration
1,CN1[C@@H]2C[C@@H](OC(=O)[C@H](CO)c3ccccc3)C[C@H]1[C@@H]1O[C@@H]12 [Scopolamine hydrochloride],1.2 (inactive)
2,COP(=S)(OC)SCN1C(=O)c2ccccc2C1=O,1.03 (inactive)
3,CC(C)N(C)S(=O)(=O)NC(=O)c1cc(-n2c(=O)cc(C(F)(F)F)n(C)c2=O)c(F)cc1Cl,1.03 (inactive)
4,CN/C(=N/CC1CCOC1)N[N+](=O)[O-] (centres undefined),0.993 (inactive)
5,CC(=O)O[C@H]1C[C@H](O[C@H]2[C@@H](O)C[C@H](O[C@H]3[C@@H](O)C[C@H](O[C@H]4CC[C@@]5(C)[C@H](CC[C@@H]6[C@@H]5C[C@@H](O)[C@]5(C)[C@@H](C7=CC(=O)OC7)CC[C@]65O)C4)O[C@@H]3C)O[C@@H]2C)O[C@H](C)[C@H]1O[C@@H]1O[C@H](CO)[C@@H](O)[C@H](O)[C@H]1O [Lanatoside C],0.962 (inactive)
6,NC(=O)C[S+]([O-])C(c1ccccc1)c1ccccc1 (centres undefined) [Modafinil],1.1 (inactive)
7,CCn1cc(C(=O)O)c(=O)c2cc3c(cc21)OCO3 [Oxolinic acid],0.0614 (active)
8,c1ccc2c(c1)cc1ccc3cccc4ccc2c1c34 [Benzo[a]pyrene],1.03 (inactive)
9,CCNC(=O)NC(=O)/C(C#N)=N/OC,0.956 (inactive)
10,CNC(=O)Oc1ccc2c(c1)[C@]1(C)CCN(C)[C@@H]1N2C [Eserine hemisulfate salt],1.02 (inactive)
11,Oc1ccc2c3c1O[C@H]1[C@@H](O)CC[C@@]4(O)[C@@H](C2)N(CC2CCC2)CC[C@]314 [Nalbuphine hydrochloride],1 (inactive)
12,CON(C)C(=O)Nc1ccc(Cl)c(Cl)c1,1.02 (inactive)
13,C=CC(N)=O [Acrylamide],1.03 (inactive)
14,Nc1ccncc1 [Dalfampridine],1 (inactive)
15,CC(=O)O[C@H]1C[C@@H]2CC[C@@H]3[C@H](CC[C@@]4(C)[C@H]3C[C@H]([N+]3(C)CCCCC3)[C@@H]4OC(C)=O)[C@@]2(C)C[C@@H]1[N+]1(C)CCCCC1 [Pancuronium bromide],1.04 (inactive)
16,CC(C)(C)C(O)(CCc1ccc(Cl)cc1)Cn1cncn1 (centres undefined),1.24 (inactive)
17,CCNC1(c2cccs2)CCCCC1=O (centres undefined) [Tiletamine hydrochloride],1.04 (inactive)
18,COc1ccc(OC)c(C(O)C(C)N)c1 (centres undefined) [Methoxamine hydrochloride],1.07 (inactive)

# System: Ruminococcus gnavus DSM 108212
# Test: as above
# Details: 20 µM; incubation time: 27 h, anaerobic, 37 °C
# How it was run: as §1
row,SMILES,fold change of Tryptamine concentration
1,C=C[C@H]1CN2CC[C@H]1C[C@H]2[C@H](OC(=O)OCC)c1ccnc2ccc(OC)cc12 [Quinine ethyl carbonate],0.955 (inactive)
2,S=C(NC1CCCCC1)N1CCC(c2cnc[nH]2)CC1 [Thioperamide maleate],1.02 (inactive)
3,N#Cc1sc2c(=O)c3ccccc3c(=O)c=2sc1C#N,0.906 (inactive)
4,CC(=O)OC1CN2CCC1CC2 (centres undefined) [Aceclidine hydrochloride],1.03 (inactive)
5,C1=Cc2cccc3cccc1c23 [Acenaphthylene],0.991 (inactive)
6,CS(=O)(=O)c1ccc(C(=O)C2C(=O)CCCC2=O)c([N+](=O)[O-])c1,1 (inactive)
7,CCN(CC)CCOC(=O)C(O)(c1ccccc1)c1ccccc1 [Benactyzine hydrochloride],1.06 (inactive)
8,c1ccc2c(c1)Nc1ccccc1S2 [Phenothiazine],1.01 (inactive)
9,CCC1(C)CC(=O)NC(=O)C1 [Bemegride],1.03 (inactive)
10,CNC(=O)/C=C(\C)OP(=O)(OC)OC,0.985 (inactive)
11,CC[N+]1(C)CCCC(OC(=O)C(O)(c2ccccc2)c2ccccc2)C1 (centres undefined) [Pipenzolate bromide],0.956 (inactive)
12,CC(C)(C)c1ccc(CSc2cnn(C(C)(C)C)c(=O)c2Cl)cc1,0.997 (inactive)
13,CSc1nc(NC(C)C)nc(NC(C)C)n1,0.955 (inactive)
14,O=C(Nc1ccc(F)cc1F)c1cccnc1Oc1cccc(C(F)(F)F)c1,0.983 (inactive)
15,O=C(CCCN1CCC2(CC1)C(=O)NCN2c1ccccc1)c1ccc(F)cc1 [Spiperone],1.01 (inactive)
16,CCOCN(C(=O)CCl)c1c(C)cccc1CC,1.01 (inactive)
17,ClC1C(Cl)C(Cl)C(Cl)C(Cl)C1Cl (centres undefined),0.98 (inactive)
18,CCSC(C)CC1CC(=O)C(/C(CC)=N/OC/C=C/Cl)=C(O)C1 (mixture of isomers),1.03 (inactive)
19,O=P1(N(CCCl)CCCl)NCCCO1 (centres undefined) [Cyclophosphamide],1.02 (inactive)

row,SMILES,fold change of Tryptamine concentration
1,CN1[C@@H]2C[C@@H](OC(=O)[C@H](CO)c3ccccc3)C[C@H]1[C@@H]1O[C@@H]12 [Scopolamine hydrochloride],1.08 (inactive)
2,COP(=S)(OC)SCN1C(=O)c2ccccc2C1=O,1.01 (inactive)
3,CC(C)N(C)S(=O)(=O)NC(=O)c1cc(-n2c(=O)cc(C(F)(F)F)n(C)c2=O)c(F)cc1Cl,0.884 (inactive)
4,CN/C(=N/CC1CCOC1)N[N+](=O)[O-] (centres undefined),1.01 (inactive)
5,CC(=O)O[C@H]1C[C@H](O[C@H]2[C@@H](O)C[C@H](O[C@H]3[C@@H](O)C[C@H](O[C@H]4CC[C@@]5(C)[C@H](CC[C@@H]6[C@@H]5C[C@@H](O)[C@]5(C)[C@@H](C7=CC(=O)OC7)CC[C@]65O)C4)O[C@@H]3C)O[C@@H]2C)O[C@H](C)[C@H]1O[C@@H]1O[C@H](CO)[C@@H](O)[C@H](O)[C@H]1O [Lanatoside C],1.07 (inactive)
6,NC(=O)C[S+]([O-])C(c1ccccc1)c1ccccc1 (centres undefined) [Modafinil],1.03 (inactive)
7,CCn1cc(C(=O)O)c(=O)c2cc3c(cc21)OCO3 [Oxolinic acid],1 (inactive)
8,c1ccc2c(c1)cc1ccc3cccc4ccc2c1c34 [Benzo[a]pyrene],1.01 (inactive)
9,CCNC(=O)NC(=O)/C(C#N)=N/OC,1 (inactive)
10,CNC(=O)Oc1ccc2c(c1)[C@]1(C)CCN(C)[C@@H]1N2C [Eserine hemisulfate salt],1.03 (inactive)
11,Oc1ccc2c3c1O[C@H]1[C@@H](O)CC[C@@]4(O)[C@@H](C2)N(CC2CCC2)CC[C@]314 [Nalbuphine hydrochloride],0.957 (inactive)
12,CON(C)C(=O)Nc1ccc(Cl)c(Cl)c1,0.969 (inactive)
13,C=CC(N)=O [Acrylamide],0.999 (inactive)
14,Nc1ccncc1 [Dalfampridine],1 (inactive)
15,CC(=O)O[C@H]1C[C@@H]2CC[C@@H]3[C@H](CC[C@@]4(C)[C@H]3C[C@H]([N+]3(C)CCCCC3)[C@@H]4OC(C)=O)[C@@]2(C)C[C@@H]1[N+]1(C)CCCCC1 [Pancuronium bromide],1.07 (inactive)
16,CC(C)(C)C(O)(CCc1ccc(Cl)cc1)Cn1cncn1 (centres undefined),1.07 (inactive)
17,CCNC1(c2cccs2)CCCCC1=O (centres undefined) [Tiletamine hydrochloride],1.02 (inactive)
18,COc1ccc(OC)c(C(O)C(C)N)c1 (centres undefined) [Methoxamine hydrochloride],0.161 (active)
